Unmarked numbers belong to inactive results.
tested on: Caenorhabditis elegans L1 (N2); assay: survival and reproduction score of C. elegans L1 (0: 0-10 living worms, 1: 11-20, 2: 21-50, 3: >50, 4: overgrown) (score 0-4); higher = more worms, less nematicidal, active = 1 or less; extreme values may be limits of the assay; conditions: 60 µM; 6 days; temperature: 20 °C
In short: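 After compound was pinned to 60 µM final (0.6% v/v DMSO) into wells with roughly 20 synchronized C. elegans N2 L1s and E. coli HB101 in liquid NGM, the sealed 96-well plates were shaken at 200 rpm for 6 days at 20 °C. Under a dissection microscope, survival and reproduction were graded ordinally by living worms per well. A grade of 0 stood for 0–10 worms and 4 for overgrown, starved wells; two biological replicates were averaged.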

SMILES | survival and reproduction score
O=C(Nc1ccc(-c2noc(-c3ccc(F)cc3)n2)cc1)c1ccc(Br)o1 | 1 (active)
O=C(CSc1nnc(-c2ccco2)o1)c1ccccc1 | 4
Cc1ccc(-c2noc(-c3ccccc3C)n2)cc1 | 0 (active)
Cc1cccc(-c2noc(-c3ccccc3F)n2)c1 | 4
O=C(CSc1nnc(-c2ccccc2Cl)o1)Nc1ccccn1 | 4
COc1cccc(-c2nc(-c3ccc(C)cc3)no2)c1 | 0 (active)
c1ccc(-c2nnc(SCc3nc4ccccc4[nH]3)o2)cc1 | 4
Fc1ccc(-c2noc(COc3cccc(Cl)c3)n2)cc1 | 4
COc1cccc(-c2nnc(SCC(=O)Nc3ccccc3)o2)c1 | 4
COc1ccc(-c2nnc(SCC(=O)N3CC(C)CC(C)C3)o2)cc1 (stereo not drawn) | 4
CC(Sc1nnc(-c2ccc(C(C)(C)C)cc2)o1)C(=O)Nc1nccs1 (stereo not drawn) | 4
c1ccc2c(OCc3nc(-c4ccncc4)no3)cccc2c1 | 4
Cc1cc(OCc2nc(-c3ccncc3)no2)c(C)cc1Br | 4
Cc1ccc(-c2nnc(SCc3ccccc3C)o2)cc1 | 4
Cc1cccc(-c2noc(-c3ccc(F)cc3)n2)c1 | 2
COc1ccccc1NC(=O)CSc1nnc(-c2ccccc2)o1 | 3.5
COc1cccc(-c2noc(COc3ccc(Cl)cc3)n2)c1 | 4
Brc1ccc(-c2noc(-c3ccc4c(c3)OCO4)n2)cc1 | 4
COc1ccc(Cl)cc1-c1noc(-c2cccc(C)c2)n1 | 4

SMILES | survival and reproduction score
Cc1ccc(-c2nnc(SCc3ccccc3Cl)o2)cc1 | 4
COC(=O)c1ccc(Cl)c(NC(=O)CSc2nnc(-c3ccc(Cl)cc3)o2)c1 | 4
Clc1ccc(SCc2nc(-c3ccccc3)no2)cc1 | 0 (active)
Cc1cc(Cl)ccc1OCc1nc(-c2ccncc2)no1 | 0.5 (active)
Fc1cccc(-c2nc(-c3cccnc3)no2)c1 | 0 (active)
COc1ccccc1-c1noc(-c2ccccc2F)n1 | 4
N#Cc1cccc(CSc2nnc(-c3ccncc3)o2)c1 | 4
Fc1ccccc1OCc1nc(-c2ccc(Cl)cc2)no1 | 4
CC(C)c1ccc(NC(=O)CSc2nnc(-c3ccc(Br)cc3)o2)cc1 | 4
COc1ccccc1CC(=O)Nc1ccc(-c2noc(-c3ccc(Cl)cc3)n2)cc1 | 4
Cc1ccc(-c2noc(-c3cc(C)cc(C)c3)n2)cc1 | 4
CCOC(=O)c1ccc(OCc2nc(-c3cccs3)no2)cc1 | 4
O=C(CSc1nnc(-c2cccnc2)o1)c1ccc(Br)cc1 | 4
Fc1ccc(-c2nc(-c3cccc(C(F)(F)F)c3)no2)cc1 | 4
Brc1ccc(-c2nc(-c3ccncc3)no2)cc1 | 0 (active)
O=C(c1ccccc1-c1nc(-c2ccccc2)no1)N1CCCCC1 | 4
CCOc1ccccc1-c1nnc(SCc2ccc(C(=O)OC)o2)o1 | 4
Cn1c(SCc2ccc(Cl)cc2)nnc1-c1ccco1 | 4
Cc1cccc(-c2noc(-c3ccc(Cl)cc3)n2)c1 | 4
